Bioassay records from PubChem.
TDP1 cell CPT: growth inhibition of DT40 Tdp1-/-;hTDP1 cells with camptothecin (screen for TDP1 inhibitors); chicken DT40 Tdp1-/-;hTDP1 cells + 20 nM CPT, ATP luminescence, 48 h; Potency, µM (highest dose often 46.2 µM), for the others: at the top dose activity change, negative = growth inhibition, usual class: inhibitors; 12% of 420,000 active; AID 686979; further: potency means the concentration at half of the fitted maximal effect; on the % scale 0 is the no-effect control and ±100 the full control effect; nearly all actives have a fitted effect of over 55% in size
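Cell growth measured by CellTiter-Glo luminescence after a minimum 48 h, 37 C compound exposure with 20 nM CPT in Tdp1-knockout DT40 cells stably expressing hTDP1, seeded 400/well; qHTS titration format.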
IL-1B inflam inh: inhibitors of inflammasome signaling (IL-1 beta secretion); THP-1 LPS/ATP IL-1B secretion, AlphaLISA, 16 h; hits give low values; 4.7% of 360,000 active; activity change, % at 57.5 µM; in the data active means activity change below about -50%; inconclusive means mostly about -30% to -49%; further: on the % scale 0 is the no-effect control and ±100 the full control effect
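Secreted IL-1B measured by AlphaLISA bead assay after 16 h compound exposure of THP-1 cells; compounds (final up to 57.5 uM) added 1 h before LPS (250 ng/mL) and ATP (1.25 mM) stimulation; lower signal means less secretion.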
DT40 TDP1 no CPT: qHTS for Inhibitors of human tyrosyl-DNA phosphodiesterase 1 (TDP1): qHTS in cells in absence of CPT | DT40 Tdp1-/- hTDP1 cells, no CPT, ATP luminescence, 48 h | Potency, µM (series often up to 46.2 µM), inactives show at the highest dose activity change, negative = growth inhibition, usual class: inhibitors | 15% of 420,000 active | AID 686978, 2013; further: potency means the concentration at half of the fitted maximal effect; on the % scale 0 is the no-effect control and ±100 the full control effect; nearly all actives have a fitted effect of over 55% in size
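No-CPT arm: Tdp1-/-;hTDP1 DT40 cells (400/well) plus compounds, incubated ≥48 hr at 37 °C. Readout CellTiter-Glo luminescence.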
HepG2 viability: kills HepG2 cells in TGF-b inhibitor counter-screen. 0.76% of 410,000 active. AID 588856. HepG2 CAGA-GFP viability, ATP luminescence, 18 h. Potency, µM (titrated, usually from 46.1 µM), for inactives: top-dose activity change, negative = cytotoxicity, most hits filed as cytotoxic; further: potency means the concentration at half of the fitted maximal effect
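HepG2 CAGA-GFP cells (1000/well, DMEM with 1% FBS) received compound, then TGF-beta at 500 pg/mL final, and were incubated 18 hours at 37 degrees C. Viability was read by CellTiter-Glo luminescence. Media-only wells were set as complete cell-killing and DMSO as no toxicity.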
TDP1 block: TDP1 (human) enzyme inhibition; Potency, µM (series often up to 130 µM), without a hit: at the highest dose activity change, negative = inhibition, most hits filed as inhibitors; recombinant TDP1, AlphaScreen DNA substrate cleavage; 0.28% of 350,000 active; AID 485290; further: potency means the concentration at half of the fitted maximal effect; on the % scale 0 is the no-effect control and ±100 the full control effect; nearly all actives have a fitted effect of over 40% in size
Target sequence (Q9NUW8 whole entry, looked up): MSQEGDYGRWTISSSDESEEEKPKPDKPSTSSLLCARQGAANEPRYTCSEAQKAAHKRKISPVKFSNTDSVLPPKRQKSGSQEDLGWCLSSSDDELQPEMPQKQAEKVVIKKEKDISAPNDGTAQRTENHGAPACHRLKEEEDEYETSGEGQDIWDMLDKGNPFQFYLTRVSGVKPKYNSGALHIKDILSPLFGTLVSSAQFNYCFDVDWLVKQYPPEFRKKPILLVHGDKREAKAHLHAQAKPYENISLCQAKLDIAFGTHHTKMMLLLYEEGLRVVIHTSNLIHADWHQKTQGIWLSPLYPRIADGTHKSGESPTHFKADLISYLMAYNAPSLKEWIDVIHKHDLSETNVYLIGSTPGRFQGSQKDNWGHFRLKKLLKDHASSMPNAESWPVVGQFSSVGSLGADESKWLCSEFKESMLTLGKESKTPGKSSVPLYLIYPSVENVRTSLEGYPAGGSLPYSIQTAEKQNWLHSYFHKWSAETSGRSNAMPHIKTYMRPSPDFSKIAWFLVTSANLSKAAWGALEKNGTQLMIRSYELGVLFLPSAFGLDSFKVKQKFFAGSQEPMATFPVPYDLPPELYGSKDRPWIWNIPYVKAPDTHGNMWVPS
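Tdp1 1 nM final; 15 min RT w/ cpd; substrate 15 nM, 5 min; beads 10 ug/ml, 10 min; AlphaScreen read. Neg ctrl: no enzyme.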
TGFb SMAD3 inh: inhibitors of TGF-b signaling; Potency, µM (top dose mostly 46.1 µM), without a hit: at the top dose activity, negative = inhibition, hits mostly inhibitors; 1.2% of 410,000 active; HepG2 CAGA-GFP TGF-b/SMAD3 reporter, GFP fluorescence, 18 h; TGF-beta stimulated, 500 pg/mL final; AID 588855; further: potency means the concentration at half of the fitted maximal effect; on the % scale 0 is the no-effect control and ±100 the full control effect; nearly all actives have a fitted effect of over 65% in size
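HEPG2 CAGA-GFP cells (1000/well, DMEM with 1% FBS) were pre-incubated 2 h at 37 degrees C, given compound by pin tool, then stimulated with TGF-beta at 500 pg/mL final for 18 h before per-cell GFP fluorescence imaging.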
* marks the source's active call; other numbers are inactive results; [ ] = another dose, or the depositor's remark. Only some compounds are listed: those with a hit (about 19% of all), similar ones and a draw of the others. Unless noted, the call rests on the fitted dose curve; in most records, active means well fitted curve in the direction sought with a large enough effect; inconclusive means small, poorly fitted or top-dose-only effect, or another doubt; inactive means no such curve, though single readings can be large; an effect the other way counts as inactive or inconclusive.

What do the screens show for `CN(Cc1ccco1)c1nc(-c2ccoc2)nc2ccccc12`?
TDP1 cell CPT: inconclusive; DT40 TDP1 no CPT: -25%

What do the screens show for `Cc1ccc(CNC(=O)c2sc3ncnc(N(C)C4CCCCC4)c3c2C)cc1`?
TDP1 cell CPT: inconclusive; DT40 TDP1 no CPT: 26µM*; HepG2 viability: -9%; TDP1 block: 5%; TGFb SMAD3 inh: inconclusive

What do the screens show for `CCN(CC)CCCN=C1N[C@@H](c2cccc(F)c2)C(C(=O)OC)=C(C)N1Cc1ccccc1`?
TDP1 cell CPT: inconclusive; IL-1B inflam inh: -5; DT40 TDP1 no CPT: inconclusive; HepG2 viability: -109%; TDP1 block: 1%; TGFb SMAD3 inh: inconclusive

What do the screens show for `Cc1nn(Cc2ccccc2)c(C)c1NC(=O)CCCn1nc([N+](=O)[O-])c(Cl)c1C`?
TDP1 cell CPT: -25%; IL-1B inflam inh: -19; DT40 TDP1 no CPT: -25%; HepG2 viability: 3%; TDP1 block: 0%; TGFb SMAD3 inh: 7%

How did O=C(OCC(=O)N1CCOCC1)c1ccccc1OCc1ccc(Cl)cc1 do in these assays?
TDP1 cell CPT: 11%; IL-1B inflam inh: -17; DT40 TDP1 no CPT: inconclusive; HepG2 viability: -8%; TDP1 block: 3%; TGFb SMAD3 inh: 7%

Results for Cc1cccc(C(=O)Nc2ccccc2OCc2cc(=O)n3ccccc3n2)c1 ?
TDP1 cell CPT: -11%; DT40 TDP1 no CPT: -12%; HepG2 viability: 3%; TDP1 block: 3%; TGFb SMAD3 inh: -2%

What do the screens show for `CCC(NC(=O)c1[nH]c(C)c(C(C)=O)c1C)c1ccc(Br)cc1` (stereo not drawn)?
TDP1 cell CPT: inconclusive; IL-1B inflam inh: inconclusive; DT40 TDP1 no CPT: 15µM*; HepG2 viability: -27%; TDP1 block: 7%; TGFb SMAD3 inh: inconclusive

What do the screens show for `COC(=O)CC[C@H](N)C(=O)O`?
TDP1 cell CPT: -3%; DT40 TDP1 no CPT: -28%; TDP1 block: 4%

What do the screens show for `CCCN(CCC)CCCNC(=O)c1cn(CC)c2ccc(S(=O)(=O)N3CCc4ccccc4C3)cc2c1=O`?
TDP1 cell CPT: 21µM*; IL-1B inflam inh: -103*; DT40 TDP1 no CPT: 18µM*; HepG2 viability: -10%; TDP1 block: 5%; TGFb SMAD3 inh: 8%

How did CCOC(=O)N1CCN(S(=O)(=O)c2ccc(C(=O)Nc3sc4c(c3C(N)=O)CC(C)(C)NC4(C)C)cc2)CC1 do in these assays?
TDP1 cell CPT: -3%; IL-1B inflam inh: -1; DT40 TDP1 no CPT: 25%; HepG2 viability: -2%; TDP1 block: 13%; TGFb SMAD3 inh: -3%

What do the screens show for `COc1ccc(N(CC(=O)NCc2ccco2)S(=O)(=O)c2ccc(C)cc2)cc1OC`?
TDP1 cell CPT: 2%; IL-1B inflam inh: 13; DT40 TDP1 no CPT: -38%; HepG2 viability: -3%; TDP1 block: 13%[0.0935 µM]; TGFb SMAD3 inh: 2%

How did Nc1ccc(C(=O)NC23CC4CC(CC(C4)C2)C3)cc1 do in these assays?
TDP1 cell CPT: -2%; IL-1B inflam inh: -20; DT40 TDP1 no CPT: inconclusive; HepG2 viability: -11%; TDP1 block: 2%; TGFb SMAD3 inh: -18%

What do the screens show for `Cc1ccc(C)c(CN2CCC(CNC(=O)Nc3ccc(F)c(Cl)c3)CC2)c1`?
TDP1 cell CPT: 29µM*; IL-1B inflam inh: -92*; DT40 TDP1 no CPT: inconclusive; HepG2 viability: 18µM*; TGFb SMAD3 inh: inconclusive

How did Fc1ccccc1-c1nc(N2CCN(c3cccc(Cl)c3)CC2)c2ccccc2n1 do in these assays?
TDP1 cell CPT: 13µM*; DT40 TDP1 no CPT: 23µM*; HepG2 viability: -15%; TDP1 block: -4%[12.3 µM]; TGFb SMAD3 inh: -7%

What do the screens show for `COc1ccc(S(=O)(=O)N2CCC(C(=O)N[C@@H](C)C(=O)NC3CCCC3)CC2)cc1`?
TDP1 cell CPT: 16µM*; IL-1B inflam inh: 32; DT40 TDP1 no CPT: inconclusive; HepG2 viability: -6%; TDP1 block: 1%; TGFb SMAD3 inh: 1%

How did Nc1ccc(/C=C/c2ccnc3ccccc23)c(N)c1 do in these assays?
TDP1 cell CPT: 10µM*; DT40 TDP1 no CPT: inconclusive; HepG2 viability: -58%; TGFb SMAD3 inh: -27%

Results for CC(C)Cn1cc(NC(=O)N2CCN(c3cccc(Cl)c3)CC2)c2ccccc2c1=O ?
TDP1 cell CPT: 7.3µM*; DT40 TDP1 no CPT: inconclusive; HepG2 viability: -27%; TDP1 block: 2%; TGFb SMAD3 inh: -12%

How did COc1ccc(CNc2cc(-c3ccc(OC)cc3)nc3nncn23)cc1 do in these assays?
TDP1 cell CPT: inconclusive; DT40 TDP1 no CPT: 16µM*; HepG2 viability: -21%; TDP1 block: 2%; TGFb SMAD3 inh: inconclusive

What do the screens show for `COc1ccc(/C=C2\SC(=S)N(CCC(=O)NC3C=CS(=O)(=O)C3)C2=O)cc1` (stereo not drawn)?
TDP1 cell CPT: -25%; IL-1B inflam inh: inconclusive; DT40 TDP1 no CPT: 5%; HepG2 viability: 1%; TDP1 block: 7%; TGFb SMAD3 inh: -5%

How did O=C(COC(=O)c1cc(S(=O)(=O)N2CCOCC2)ccc1F)c1ccc[nH]1 do in these assays?
TDP1 cell CPT: 8%; IL-1B inflam inh: -62*; DT40 TDP1 no CPT: -4%; HepG2 viability: 17%; TDP1 block: 4%; TGFb SMAD3 inh: 8%

How did O=C(c1cccs1)N1CCCc2cc(NS(=O)(=O)c3ccc(F)cc3)ccc21 do in these assays?
TDP1 cell CPT: 21µM*; DT40 TDP1 no CPT: -79%; HepG2 viability: -23%; TDP1 block: 9%; TGFb SMAD3 inh: inconclusive

Results for O=C1c2cccnc2C(=O)N1CO ?
TDP1 cell CPT: 4%; IL-1B inflam inh: -18; DT40 TDP1 no CPT: -25%; HepG2 viability: 13%; TDP1 block: 4%; TGFb SMAD3 inh: 1%

Results for Cc1ccc(NC(=S)N=Nc2c(O)n(C)c3ccc(S(=O)(=O)N4CCOCC4)cc23)cc1 ?
TDP1 cell CPT: 2.6µM*; IL-1B inflam inh: -6; DT40 TDP1 no CPT: 2.6µM*; HepG2 viability: -1%; TDP1 block: 8%; TGFb SMAD3 inh: inconclusive

Results for Cc1cccc(/C=C/C(=O)c2ccc(N3CCOCC3)cc2)c1 ?
TDP1 block: 2%
